Most compounds without a hit are left out; they make up all but 2.5% or so of the library.
MEKK2mut PB1 HTS: MEK5 binding signal on mutant MEKK2 PB1, primary screen, biochemical, multiplex bead flow cytometry, Alexa488-MEK5. Alexa488-MEK5 binding to MEKK2 mutant. percent response, % at 10 µM. 0.35% of 290,000 active; in the data active means percent response above about 24%, passing the limit was not always enough
MEKK2 WT-MEK5: modulators of MEK5 binding to wildtype MEKK2, primary screen, biochemical, multiplex bead flow cytometry, Alexa488-MEK5. Mitogen-activated protein kinase kinase kinase 2 (Homo sapiens), Q9Y2U5. binding response (% of control), % at 10 µM. AID 1531, 2009. Alexa488-MEK5 binding to MEKK2 WT; actives lie on both sides. 1.1% of 290,000 active; in the data active means binding response below about 67% or above about 130%
Rce1 inhib: yeast Rce1p protease inhibitors, primary screen, biochemical, fluorescence, cell-free homogeneous; CAAX prenyl protease 2 (Saccharomyces cerevisiae (strain ATCC 204508 / S288c)), Q03530; yeast membranes, quenched prenylated peptide cleavage fluorescence; calls only; 0.27% of 290,000 active;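 active means fall in fluorescence gain of 50% or more versus controls, with final raw signal at or below 3038400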;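 further: plate controls were neutral control wells for no effect and wells lacking membranes for full effect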
Target sequence (Q03530 whole entry, looked up): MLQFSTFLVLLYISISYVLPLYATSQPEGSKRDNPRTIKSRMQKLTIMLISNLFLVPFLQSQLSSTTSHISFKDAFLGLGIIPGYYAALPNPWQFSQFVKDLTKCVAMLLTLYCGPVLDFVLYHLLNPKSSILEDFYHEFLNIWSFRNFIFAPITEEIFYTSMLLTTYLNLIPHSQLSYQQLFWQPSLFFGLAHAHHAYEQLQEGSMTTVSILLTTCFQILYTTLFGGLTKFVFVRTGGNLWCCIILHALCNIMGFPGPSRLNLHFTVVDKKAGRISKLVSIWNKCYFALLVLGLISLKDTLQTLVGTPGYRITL
MEKK3 PB1 HTS: modulators of MEKK3-MEK5 PB1 binding, primary screen, biochemical, wildtype MEKK3, multiplex bead flow cytometry, Alexa488-MEK5 | Mitogen-activated protein kinase kinase kinase 3 (Homo sapiens), Q99759 | bead-based flow cytometry, Alexa488-MEK5 binding to MEKK3; actives lie on both sides; 0 = blocked by unlabeled MEK5, 100 = vehicle | binding response (% of control), % at 10 µM | 1.4% of 290,000 active | AID 1529, 2009;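 active means binding response more than 3 SD above or below the average of its plate-row segment, actives on both sides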;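 further: Alexa488 bead fluorescence after subtracting the streptavidin-only scavenger bead signal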
UBC13 polyUb: UBC13 polyubiquitin chain formation inhibitors, primary screen, biochemical, TR-FRET, uHTS; Ubiquitin-conjugating enzyme E2 N (Homo sapiens), P61088; inhibition, % at 20 µM; 0.47% of 330,000 active; AID 485273, 2010; in the data active means inhibition above about 45%, passing the limit was not always enough
Target sequence (P61088 whole entry, looked up): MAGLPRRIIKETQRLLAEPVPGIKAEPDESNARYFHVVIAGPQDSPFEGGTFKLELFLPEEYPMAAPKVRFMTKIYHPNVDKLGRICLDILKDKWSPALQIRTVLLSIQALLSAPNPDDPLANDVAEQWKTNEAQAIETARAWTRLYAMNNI
MEKK2wt confirm: modulators of MEK5 binding to wildtype MEKK2, confirmation, biochemical, single concentration, multiplex bead flow cytometry | shares compounds with MEKK3 PB1 HTS | Alexa488-MEK5 binding to MEKK2 WT; actives lie on both sides | binding response (% of control), % at 10 µM | 2.4% of 5,900 active | AID 1892, 2009; in the data active means binding response below about 16% or above about 210%; inactive means in between
MEKK2mut confirm: mutant MEKK2 PB1-MEK5 binding signal retest – biochemical, single concentration, multiplex bead flow cytometry, confirmation; percent response, % at 10 µM; Alexa488-MEK5 binding to MEKK2 mutant; 2% of 5,900 active; AID 1893, 2009; shares compounds with MEKK3 PB1 HTS; in the data active means percent response mostly above about 71%, no sharp cut-off; inactive means mostly below about 38%;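 further: higher means compound restores mutant binding toward wildtype level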
MEKK3-MEK5 inh: MEKK3 wild-type PB1 binding to MEK5, inhibitors, confirmation, biochemical, bead multiplex flow cytometry, single concentration, wildtype | shares compounds with MEKK3 PB1 HTS | Alexa488-MEK5 binding to MEKK3; hits give low values | binding response (% of control), % at 10 µM | 1.8% of 5,900 active | AID 1894, 2009;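 active means binding response below 72% of control, or above a set upper limit, though filed actives all read lower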;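 further: 100% = DMSO only wells and 0% = binding blocked by excess unlabeled MEK5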
The depositor's hits bear a star; i = inactive; / = no result shown; [ ] = remark or other dose.

SMILES | MEKK2mut PB1 HTS | MEKK2 WT-MEK5 | Rce1 inhib | MEKK3 PB1 HTS | UBC13 polyUb | MEKK2wt confirm | MEKK2mut confirm | MEKK3-MEK5 inh
COc1cc(C(=O)Nc2ccc3c(c2)Cc2ccccc2-3)cc(OC)c1OC | -2.0 | 105.0 | i | 135.0* | -17.0 | 105.0 | 1.0 | 100.0
Cc1sc2nc(CN3CCCC3)nc(N3CCN(S(=O)(=O)c4cccs4)CC3)c2c1C | 4.0 | 145.0* | i | 103.0 | 3.2 | 141.0 | 36.0 | 109.0
CN(Cc1ccccc1)C(=O)C1CCC(CNS(=O)(=O)c2cccc3cccnc23)CC1 (stereo unspecified) | 26.0 | 119.0 | i | 131.0* | -6.3 | 106.0 | 2.0 | 99.0
CCCCCCCCn1c2c(c(=N)c3ccccc31)CCC2 | 19.0 | 126.0 | i | 102.0 | 29.3 | / | / | /
COc1ccc(OC)c(NC(=O)c2cc3ccccc3cc2OC)c1 | 28.0* | 106.0 | i | 103.0 | 2.5 | 109.0 | 4.0 | 104.0
Cc1ccc2nc(-c3cccc(Br)c3)cc(C(=O)NC3=NCCS3)c2c1 | 3.0 | 110.0 | i | 104.0 | 13.6 | / | / | /
Nc1c2c(nc3ccc(Br)cc13)N(c1ccccc1)CC2 | 6.0 | 117.0 | / | 104.0 | 35.5 | / | / | /
Cc1oc(-c2cccc(Cl)c2)nc1CSc1nc2c(c(=O)[nH]1)CCC2 | 13.0 | 100.0 | i | 107.0 | -4.7 | / | / | /
Cc1cc(N/N=C/c2ccc(N(C)C)cc2)c2ccccc2n1 | 7.0 | 100.0 | i | 104.0 | 8.9 | / | / | /
CC12CCC(=O)N1C(C(=O)OCc1c(Cl)cccc1Cl)CS2 (stereo unspecified) | 3.0 | 104.0 | i | 103.0 | 2.5 | / | / | /
CCCCN1C(=N)N([C@@H](C)CN2CCC[C@H]2CN2C(N)=NC[C@H]2CC(C)C)C[C@H]1Cc1ccccc1 | / | / | / | / | 27.2 | / | / | /
O=S(=O)(NCc1cccnc1)c1ccc(Cl)cc1 | 1.0 | 104.0 | i | 105.0 | -1.7 | / | / | /
O=C(O)C1CCN(c2ccc(Cl)nn2)CC1 | -9.0 | 84.0 | i | 99.0 | -10.4 | / | / | /
O=C(N/N=C/c1ccccc1)NC1CCCCC1 | 0.0 | 102.0 | i | 67.0*[inhibitor] | -8.8 | 95.0 | -4.0 | 93.0
CCCCC1(Cc2ccc(OC)c([N+](=O)[O-])c2)C(=O)N(c2ccccc2)N(c2ccccc2)C1=O | 4.0 | 107.0 | i | 113.0 | 5.8 | / | / | /
Cc1cc(C)cc(N(CC(=O)Nc2ccccc2-c2ccccc2)S(=O)(=O)c2ccccc2)c1 | 0.0 | 107.0 | i | 134.0* | -15.5 | 98.0 | -4.0 | 102.0
Cc1cc(OCCCCN2C(=O)NC(C)(C)C2=O)ccc1[N+](=O)[O-] | -2.0 | 97.0 | i | 99.0 | 5.2 | / | / | /
O=S(=O)(c1ccc(Cl)cc1)N1CCN(Cc2ccc(O)c3ncccc23)CC1 | 0.0 | 108.0 | i | 109.0 | -25.7 | / | / | /
CC(Cc1ccsc1)NC(=O)CCc1nnc(COc2ccccc2)o1 (stereo unspecified) | -7.0 | 96.0 | / | 103.0 | 6.2 | / | / | /
COc1ccc(S(=O)(=O)N(CC(=O)NC2CCCCC2)c2ccc(F)cc2)cc1 | 4.0 | 103.0 | i | 98.0 | -8.4 | / | / | /
Cc1ccc(N2CC(C(=O)Nc3ccccc3OC(F)F)CC2=O)cc1 (stereo unspecified) | / | / | / | / | 6.2 | / | / | /
c1cc2nc(C34CC5CC(CC(C5)C3)C4)[nH]c2cn1 | -15.0 | 3.0*[inhibitor] | / | 2.0*[inhibitor] | 0.6 | 96.0 | -3.0 | 97.0
CN(C)S(=O)(=O)c1cccc(NC(=O)c2cc(-c3cccs3)nn2-c2ccccc2)c1 | 0.0 | 108.0 | i | 142.0* | -7.4 | 98.0 | -1.0 | 106.0
COC(=O)c1cc(=O)nc2sc3cc(OC)ccc3n12 | 6.0 | 106.0 | i | 122.0* | 5.9 | 107.0 | 6.0 | 106.0
NC(=O)COC(=O)c1cc(-c2cccs2)nn1-c1ccccc1 | 0.0 | 115.0 | i | 136.0* | -1.5 | 101.0 | 4.0 | 100.0
SMILES | MEKK2mut PB1 HTS | MEKK2 WT-MEK5 | Rce1 inhib | MEKK3 PB1 HTS | UBC13 polyUb | MEKK2wt confirm | MEKK2mut confirm | MEKK3-MEK5 inh
N=c1c2c(-c3ccccc3)c(-c3ccccc3)n(Cc3ccco3)c2ncn1CCCN1CCOCC1 | 6.0 | 149.0* | i | 116.0 | 10.7 | 127.0 | 10.0 | 95.0
CCC(CC)c1nnc(NC(=O)C2CC(=O)N(c3ccc4c(c3)OCCO4)C2)s1 (stereo unspecified) | 1.0 | 110.0 | i | 135.0* | -4.3 | 66.0 | -18.0 | 61.0*
COC(=O)c1cc(S(=O)(=O)N2CCN(C(=O)c3ccco3)CC2)cn1C | -1.0 | 100.0 | i | 97.0 | 3.9 | / | / | /
CCN1CCc2nc(NC(=O)C(c3ccccc3)c3ccccc3)sc2C1 | 6.0 | 104.0 | i | 97.0 | 18.5 | / | / | /
COc1ccccc1N(CC(=O)NCC1CCCO1)C(=O)CNS(=O)(=O)c1ccc(Cl)cc1 (stereo unspecified) | 28.0 | 122.0 | i | 128.0* | -6.2 | 100.0 | 0.0 | 98.0
COc1ccc(Cn2c(SCc3ccccc3C)nc3cc(OC)c(OC)cc3c2=N)cc1 | 96.0* | 278.0* | i | 118.0 | 34.2 | 252.0* | 79.0* | 113.0
COc1ccccc1/C=C/C(=O)NCC(=O)n1nc(C)cc1C | -40.0 | 59.0*[inhibitor] | i | 58.0*[inhibitor] | 0.2 | 101.0 | 0.0 | 104.0
Cc1ccc(S(=O)(=O)N2CCOCC2)cc1C(=O)N1c2ccccc2Sc2ccccc21 | 9.0 | 105.0 | i | 106.0 | 0.2 | / | / | /
COCCNC(=S)N(CCc1c(C)[nH]c2ccc(F)cc12)Cc1cccnc1 | 21.0 | 119.0 | i | 104.0 | 11.8 | / | / | /
Cn1c(=O)oc2cc(S(=O)(=O)N3CCN(c4ccccn4)CC3)ccc21 | -9.0 | 64.0 | i | 50.0*[inhibitor] | -0.9 | 108.0 | 13.0 | 111.0
N#CCCn1cc(CNCc2ccccc2)c(-c2cccc([N+](=O)[O-])c2)n1 | 23.0 | 160.0* | i | 105.0 | 19.7 | 144.0 | 21.0 | 99.0
CC/C(=N\O)c1c(O)c2c(n(-c3ccccc3)c1=O)CCCC2 | -1.0 | 96.0 | i | 94.0 | 0.7 | / | / | /
COc1ccccc1NC(=S)NC(NC(=O)c1ccco1)C(Cl)(Cl)Cl (stereo unspecified) | 0.0 | 100.0 | i | 129.0* | 7.8 | 101.0 | 2.0 | 105.0

Screens as filed in PubChem.
